Assay results published in PubChem BioAssay (EPA / NIEHS).
Results filed as inconclusive are left out. Calls of active or inactive are those of the source. The calls were made as follows, unless noted: active = hit-call score of the fitted dose curve at least 0.9, where 1 is the maximum; inactive = score below 0.9.

Read-out: Glyceraldehyde-3-phosphate dehydrogenase (Homo sapiens) (UniProt P04406)
Test: CLD_GAPDH_48hr: CellzDirect (CLD) Gene Expression Assay for Baseline Control (Glyceraldehyde 3-phosphate dehydrogenase) at 48 hours (AID 2283706; active = hit-call score of the fitted dose curve at least 0.9, where 1 is the maximum;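 also: active means higher GAPDH mRNA than DMSO vehicle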)
Summary of the method: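 GAPDH baseline-control readout: qNPA chemiluminescent mRNA quantitation in human liver primary cells 48 h after daily dosing on two consecutive days, vehicle 0.2% DMSO; gain of signal fitted against DMSO, cytotoxicity flagged by phase-contrast morphology.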

Sequence of Glyceraldehyde-3-phosphate dehydrogenase (Homo sapiens) (P04406 whole entry, looked up): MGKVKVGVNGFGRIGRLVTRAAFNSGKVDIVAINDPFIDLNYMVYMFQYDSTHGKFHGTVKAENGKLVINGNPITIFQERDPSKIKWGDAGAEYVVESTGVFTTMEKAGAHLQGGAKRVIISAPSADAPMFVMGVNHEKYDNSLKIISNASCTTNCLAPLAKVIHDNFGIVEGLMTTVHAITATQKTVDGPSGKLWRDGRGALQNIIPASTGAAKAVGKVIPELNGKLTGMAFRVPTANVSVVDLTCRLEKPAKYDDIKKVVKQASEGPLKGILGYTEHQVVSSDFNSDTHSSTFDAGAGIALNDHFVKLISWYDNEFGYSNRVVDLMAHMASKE

| Structure (SMILES) | outcome |
| --- | --- |
| Cc1ccccc1CO[C@@H]1C[C@@]2(C(C)C)CC[C@]1(C)O2 | inactive |
| CCNc1nc(NC(C)C)nc(SC)n1 | inactive |
| CN(C)c1nc(=O)n(C2CCCCC2)c(=O)n1C | inactive |
| CCSC(=O)N(CC)C1CCCCC1 | inactive |

Read-out: alkyl and aryl transferase (GSTA2), GSTA2 (gene 2939)
Test: CLD_GSTA2_48hr: CellzDirect (CLD) Gene Expression Assay for alkyl and aryl transferase (GSTA2) at 48 hours (AID 2283708; active = hit-call score of the fitted dose curve at least 0.9, where 1 is the maximum;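 also: active means mRNA induction above DMSO vehicle baseline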)
Protocol: CLD_48hr is a cell-based, multiplexed-readout assay that uses hepatocyte, a human liver primary cell, with measurements taken at 48 hours after chemical dosing in a 96-well plate.CLD_GSTA2_48hr is one of 16 assay component(s) measured or calculated from the CLD_48hr assay. It is designed to make measurements of mRNA induction, a form of inducible reporter, as detected with chemiluminescence signals by Quantitative Nuclease Protection Assay (qNPA) technology.Data from the assay component CLD_GSTA2_48hr was analyzed at the endpoint, CLD_GSTA2_48hr, in the positive analysis fitting direction relative to DMSO as the negative control and baseline of activity. Using a type of inducible reporter, gain-of-signal activity can be used to understand changes in the reporter gene as they relate to the gene GSTA2. Furthermore, this assay endpoint can be referred to as a primary readout. To generalize the intended target to other relatable targets, this assay endpoint is annotated to the transferase intended target family, where subfamily is alkyl and aryl transferase.
Human hepatocyte cultures were treated daily for two consecutive days with fresh dosing solutions containing appropriate concentrations of the 320 ToxCast chemicals (chemical identities were blinded to CellzDirect and other ToxCast collaborators), vehicle control (0.2% DMSO), and positive control inducers as summarized in Table 1. […] These replicate data, coupled with internal replicates designed within the blinded ToxCast chemical library, provided additional data to evaluate interindividual differences between hepatocyte preparations and their potential impact on chemical profiles.Cell morphology and integrity were evaluated using phase-contrast microscopy as an indicator of hepatocyte cell health (Tyson & Green, 1987). Cultures for each treatment group (i.e., media, vehicle [0.2% DMSO], positive control inducers [multiple concentrations], and the ToxCast chemicals [multiple concentrations]) were observed and cell morphology was assessed relative to vehicle control cultures at each harvest time point (0, 6, 24, or 48 h). […] Images were evaluated at the conclusion of the study to assess changes in cell integrity and account for the effects of chemical exposure on uncharacteristic changes in concentration-dependent gene expression profiles. […]

| Structure (SMILES) | outcome | AC50 |
| --- | --- | --- |
| Cc1ccccc1CO[C@@H]1C[C@@]2(C(C)C)CC[C@]1(C)O2 | inactive | – |
| CCNc1nc(NC(C)C)nc(SC)n1 | – | 8.73 µM (active) |
| CCC(C)(CC)c1cc(NC(=O)c2c(OC)cccc2OC)on1 | inactive | – |
| CCSC(=O)N(CC)C1CCCCC1 | – | 7.96 µM (active) |

Read-out: glucuronosyltransferase (UGT1A1), UGT1A1 (gene 54658)
Test: CLD_UGT1A1_48hr: CellzDirect (CLD) Gene Expression Assay for glucuronosyltransferase (UGT1A1) at 48 hours (AID 2283709; active = hit-call score of the fitted dose curve at least 0.9, where 1 is the maximum;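 also: actives increase expression relative to DMSO so potency refers to induction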)
Summary of the method: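 Quantitative nuclease protection assay (chemiluminescent) for UGT1A1 mRNA at 48 h in human hepatocyte cultures from two donors, redosed daily with fresh solutions. Induction fitted relative to 0.2% DMSO; phase-contrast morphology annotated cytotoxicity.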

| Structure (SMILES) | AC50 | outcome |
| --- | --- | --- |
| Cc1ccccc1CO[C@@H]1C[C@@]2(C(C)C)CC[C@]1(C)O2 | 7.69 µM (active) | – |
| CCNc1nc(NC(C)C)nc(SC)n1 | – | inactive |
| CN(C)c1nc(=O)n(C2CCCCC2)c(=O)n1C | – | inactive |
| CCC(C)(CC)c1cc(NC(=O)c2c(OC)cccc2OC)on1 | 0.498 µM (active) | – |
| CCSC(=O)N(CC)C1CCCCC1 | – | inactive |

Read-out: sulfotransferase (SULT2A), SULT2A1 (gene 6822)
Test: CLD_SULT2A_48hr: CellzDirect (CLD) Gene Expression Assay for sulfotransferase (SULT2A) at 48 hours (AID 2283710; active = hit-call score of the fitted dose curve at least 0.9, where 1 is the maximum;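 also: hits raise SULT2A1 transcript above the 0.2% DMSO vehicle baseline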)
Summary of the method: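 SULT2A1 transcript measured by qNPA chemiluminescence in human primary hepatocyte cultures after 48 h, with fresh dosing solutions on two consecutive days; gain-of-signal fitting against 0.2% DMSO vehicle; cytotoxicity annotated from phase-contrast morphology.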

| Structure (SMILES) | outcome | AC50 |
| --- | --- | --- |
| Cc1ccccc1CO[C@@H]1C[C@@]2(C(C)C)CC[C@]1(C)O2 | inactive | – |
| CCNc1nc(NC(C)C)nc(SC)n1 | inactive | – |
| CN(C)c1nc(=O)n(C2CCCCC2)c(=O)n1C | inactive | – |
| CCC(C)(CC)c1cc(NC(=O)c2c(OC)cccc2OC)on1 | – | 3.78 µM (active) |
| CCSC(=O)N(CC)C1CCCCC1 | inactive | – |

Tested on: not listed separately
Test: STM_H9_OrnithineISnorm_perc: Stemina devTOX quickPredict H9 human embryonic stem cell (hESC)-based Assay for Ornithine (ORN) Metabolite Biomarker, Normalized (AID 2283712);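 also: ornithine released into spent medium during last day measured by mass spectrometry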
Summary of the method: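 Ornithine secreted by H9 hESCs after 72h compound treatment (daily media/compound renewal) was quantified in final-day media by UPLC-HRMS. Values are isotope-standard-normalized, expressed relative to 0.1% DMSO, fitted in positive direction.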

| Structure (SMILES) | AC50 | outcome |
| --- | --- | --- |
| CCCCCCCCCC[N+](C)(C)CCCCCCCCCC | 1.82 µM (active) | – |
| C=CC(=O)NCNC(=O)C=C | 65.6 µM (active) | – |
| CCCCCCCCOC(=O)c1ccccc1C(=O)OCCCCCCCC | – | inactive |
| CO/C=C(/C(=O)OC)c1ccccc1COc1cccc(C(F)(F)F)n1 | 0.0992 µM (active) | – |
| Clc1ccc(C(Cl)(Cl)Cl)cc1 | 94.7 µM (active) | – |
| Oc1ccc(C(c2ccc(O)cc2)(C(F)(F)F)C(F)(F)F)cc1 | – | inactive |
| CC1=C2C[C@H]3[C@@H](CC=C4C[C@@H](O)CC[C@@]43C)[C@@H]2CC[C@]12O[C@@H]1C[C@H](C)CN[C@H]1[C@H]2C | – | inactive |
| CCC(=O)O[C@H]1CC[C@H]2[C@@H]3CCC4=CC(=O)CC[C@]4(C)[C@H]3CC[C@]12C | 29.5 µM (active) | – |
| Clc1ccc(C(c2ccccc2Cl)C(Cl)(Cl)Cl)cc1 (centres undefined) | 79.3 µM (active) | – |
| ClC1=C(Cl)[C@]2(Cl)[C@@H]3[C@H]4C[C@H]([C@@H]5O[C@H]45)[C@@H]3[C@@]1(Cl)C2(Cl)Cl | 60.9 µM (active) | – |
| C1CC2OC2CC1C1CO1 (centres undefined) | 79.3 µM (active) | – |
| CCNc1nc(NC(C)C)nc(SC)n1 | – | inactive |
| ClC1=C(Cl)[C@]2(Cl)[C@@H]3[C@@H]4C[C@@H]([C@H]5O[C@@H]45)[C@@H]3[C@@]1(Cl)C2(Cl)Cl | – | inactive |
| COS(=O)(=O)OC | – | inactive |
| CCC(C)c1cc([N+](=O)[O-])cc([N+](=O)[O-])c1O (centres undefined) | – | inactive |
| O=NN(c1ccccc1)c1ccccc1 | – | inactive |
| CCSC(=O)N(CC)C1CCCCC1 | – | inactive |
| Nn1cnnc1 | 0.037 µM (active) | – |

Tested on: not listed separately
Test: STM_H9_CystineISnorm_perc: Stemina devTOX quickPredict H9 human embryonic stem cell (hESC)-based Assay for Cystine (CYSS) Metabolite Biomarker, Normalized (AID 2283713)
Summary of the method: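 Cells are held undifferentiated and treated for 72h, receiving fresh medium with compound every 24h. Cystine secreted during the final day is quantified by UPLC-HRMS against a labeled spike-in, then expressed relative to the DMSO vehicle median.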

| Structure (SMILES) | AC50 | outcome |
| --- | --- | --- |
| CCCCCCCCCC[N+](C)(C)CCCCCCCCCC | 2.44 µM (active) | – |
| C=CC(=O)NCNC(=O)C=C | 81.3 µM (active) | – |
| CCCCCCCCOC(=O)c1ccccc1C(=O)OCCCCCCCC | – | inactive |
| CO/C=C(/C(=O)OC)c1ccccc1COc1cccc(C(F)(F)F)n1 | – | inactive |
| Clc1ccc(C(Cl)(Cl)Cl)cc1 | 77.8 µM (active) | – |
| Oc1ccc(C(c2ccc(O)cc2)(C(F)(F)F)C(F)(F)F)cc1 | – | inactive |
| CC1=C2C[C@H]3[C@@H](CC=C4C[C@@H](O)CC[C@@]43C)[C@@H]2CC[C@]12O[C@@H]1C[C@H](C)CN[C@H]1[C@H]2C | – | inactive |
| CCC(=O)O[C@H]1CC[C@H]2[C@@H]3CCC4=CC(=O)CC[C@]4(C)[C@H]3CC[C@]12C | 20.6 µM (active) | – |
| Clc1ccc(C(c2ccccc2Cl)C(Cl)(Cl)Cl)cc1 (centres undefined) | 54.5 µM (active) | – |
| ClC1=C(Cl)[C@]2(Cl)[C@@H]3[C@H]4C[C@H]([C@@H]5O[C@H]45)[C@@H]3[C@@]1(Cl)C2(Cl)Cl | 78.7 µM (active) | – |
| C1CC2OC2CC1C1CO1 (centres undefined) | 47 µM (active) | – |
| CCNc1nc(NC(C)C)nc(SC)n1 | 34.3 µM (active) | – |
| ClC1=C(Cl)[C@]2(Cl)[C@@H]3[C@@H]4C[C@@H]([C@H]5O[C@@H]45)[C@@H]3[C@@]1(Cl)C2(Cl)Cl | – | inactive |
| COS(=O)(=O)OC | – | inactive |
| CCC(C)c1cc([N+](=O)[O-])cc([N+](=O)[O-])c1O (centres undefined) | – | inactive |
| O=NN(c1ccccc1)c1ccccc1 | – | inactive |
| CCSC(=O)N(CC)C1CCCCC1 | 32.1 µM (active) | – |
| Nn1cnnc1 | – | inactive |

Tested on: not listed separately
Test: STM_H9_OrnCyssISnorm_ratio: Stemina devTOX quickPredict H9 human embryonic stem cell (hESC)-based Assay for Ornithine (ORN):Cystine (CYSS) Ratio (AID 2283714; active = hit-call score of the fitted dose curve at least 0.9, where 1 is the maximum)
Summary of the method: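 Ratio of internal-standard-normalized ornithine to cystine, measured by UPLC-HRMS in spent media from the last 24 h. H9 cells kept pluripotent, dosed 72 h with daily media and compound renewal; DMSO 0.1% serves as baseline.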

| Structure (SMILES) | AC50 | outcome |
| --- | --- | --- |
| CCCCCCCCCC[N+](C)(C)CCCCCCCCCC | 1.94 µM (active) | – |
| C=CC(=O)NCNC(=O)C=C | 73.2 µM (active) | – |
| CCCCCCCCOC(=O)c1ccccc1C(=O)OCCCCCCCC | – | inactive |
| CO/C=C(/C(=O)OC)c1ccccc1COc1cccc(C(F)(F)F)n1 | – | inactive |
| Clc1ccc(C(Cl)(Cl)Cl)cc1 | 86.5 µM (active) | – |
| CC1=C2C[C@H]3[C@@H](CC=C4C[C@@H](O)CC[C@@]43C)[C@@H]2CC[C@]12O[C@@H]1C[C@H](C)CN[C@H]1[C@H]2C | – | inactive |
| CCC(=O)O[C@H]1CC[C@H]2[C@@H]3CCC4=CC(=O)CC[C@]4(C)[C@H]3CC[C@]12C | 28.6 µM (active) | – |
| Clc1ccc(C(c2ccccc2Cl)C(Cl)(Cl)Cl)cc1 (centres undefined) | 69.9 µM (active) | – |
| ClC1=C(Cl)[C@]2(Cl)[C@@H]3[C@H]4C[C@H]([C@@H]5O[C@H]45)[C@@H]3[C@@]1(Cl)C2(Cl)Cl | 72.4 µM (active) | – |
| C1CC2OC2CC1C1CO1 (centres undefined) | 66.1 µM (active) | – |
| CCNc1nc(NC(C)C)nc(SC)n1 | 33.3 µM (active) | – |
| CCC(C)c1cc([N+](=O)[O-])cc([N+](=O)[O-])c1O (centres undefined) | – | inactive |
| O=NN(c1ccccc1)c1ccccc1 | – | inactive |
| CCSC(=O)N(CC)C1CCCCC1 | 35.2 µM (active) | – |
| Nn1cnnc1 | – | inactive |
